The results in this text go back to PubChem BioAssay AID588852 (The Scripps Research Institute Molecular Screening Center, 2011).

The campaign covered roughly 360,000 compounds. About 4,600 (1.3%) were called active. Many of the other results were omitted from the sample, so actives are more common in it than they were. A number with no mark means an inactive call.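 The calls were made as follows: active = percent inhibition above its own plate's cutoff, namely the mean of that plate's compound wells plus 3 SD; inactive = the rest.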

This experiment deals with Muscarinic acetylcholine receptor M1 (Homo sapiens) (UniProt P11229). Briefly: CHRM1 blockers of acetylcholine calcium response – CHO-K1 cells, Fluo-8 calcium fluorescence, 1536-well, primary screen (AID 588852).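 Also: peak over basal fluorescence ratio during 140 s after agonist addition; 0% = ACh EC80 plus DMSO and 100% = DMSO alone without agonist.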 As to conditions: CHO-K1 hM1, Fluo-8 calcium fluorescence, ACh EC80 antagonist; at 3 µM; stronger effect = higher value.
Muscarinic acetylcholine receptor M1 (Homo sapiens), sequence (P11229 whole entry, looked up): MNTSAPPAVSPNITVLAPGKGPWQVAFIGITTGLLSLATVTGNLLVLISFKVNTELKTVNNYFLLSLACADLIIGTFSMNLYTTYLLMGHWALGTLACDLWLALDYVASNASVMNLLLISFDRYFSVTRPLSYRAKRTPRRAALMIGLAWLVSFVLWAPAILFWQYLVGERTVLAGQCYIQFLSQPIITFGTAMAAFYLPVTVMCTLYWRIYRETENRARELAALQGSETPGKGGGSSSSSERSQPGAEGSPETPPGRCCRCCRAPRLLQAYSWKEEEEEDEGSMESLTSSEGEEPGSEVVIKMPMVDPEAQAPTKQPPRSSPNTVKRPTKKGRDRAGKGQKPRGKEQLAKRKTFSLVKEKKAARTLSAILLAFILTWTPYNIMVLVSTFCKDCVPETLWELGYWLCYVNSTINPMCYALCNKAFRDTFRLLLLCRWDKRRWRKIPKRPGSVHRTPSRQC
For orientation: inhibition means the change of the read-out against control, counted positive when it falls. As to `COc1cc(OC)nc(N/N=C(\c2ccccc2)c2ccncc2)n1`, the inhibition is 1.36%.

In the case of `Cc1cc(Nc2cc(N3CCN(C)CC3)nc(Sc3ccc(NC(=O)C4CC4)cc3)n2)n[nH]1`, the inhibition was -2.83%.

For the compound `O=C(c1ccc2c(c1)N(Cc1ccc(F)cc1)C(=O)c1ccccc1S2(=O)=O)N1CCN(c2ccccn2)CC1`, the inhibition was -3.64%.

As to `OCC1(CCc2ccccc2)CCN(Cc2ccc3nsnc3c2)CC1`, the inhibition is -4.82%.

Turning to `Cc1cccc(NC(=S)N2CCC(c3nc4ccccc4s3)CC2)c1`, the inhibition was 6.88%.

`CC1(Cc2ccccc2C#N)C(=O)Nc2ccc(-c3ccc4[nH]ccc4c3)cc21` (centres undefined): the inhibition is 8.72%.

Consider `COc1ccc(C(C)(O)c2nc(-c3ccc(C)c(C)c3)cs2)cc1` (centres undefined), for which the inhibition was 6.49%.

On to `CCCOc1ccc(F)cc1-c1cc(C(=O)Nc2ccc(F)cc2)[nH]n1`, for which the inhibition was 34.5% (active).

On to `CN(C)CCOC(=O)C(c1ccccc1)C1(O)CCCC1` (centres undefined), for which the inhibition is 99.4% (active).

Turning to `COc1ccccc1CNC(=O)CCCn1c(=O)c2ccccc2n(CC(=O)NC2CCCC2)c1=O`, the inhibition was -13.2%.

Consider `O=C(CSc1nnc2c(n1)[nH]c1ccccc12)NC1CCCCC1`, for which the inhibition is -3.99%.

Consider `O=C1CCc2cc(S(=O)(=O)N3CCC(C(=O)NCc4ccccc4Cl)CC3)ccc2N1`, for which the inhibition is -13.3%.

As to `CS(=O)(=O)c1ccccc1C(=O)Nc1ccc2sccc2c1`, the inhibition is -10.3%.

With `Cc1ccc(Sc2ccc(NC(=O)c3ccc(F)cc3)cc2C#N)cc1`, the inhibition is 9.62%.

In the case of `COc1ccc(CCNC2=C(Cl)C(=O)N(Cc3ccccc3)C2=O)cc1OC`, the inhibition was 13.4%.

Regarding `COc1cccc(-n2cc3c(c2-c2ccccc2)c(=O)n(C)c(=O)n3C)c1`, the inhibition is 36.7% (active).

Consider `Cc1cc(C)n(CC(=O)Nc2ccc([N+](=O)[O-])cc2)n1`, for which the inhibition was -1.63%.

Take `Cc1nc2c(OCc3ccc(Cl)cc3)cccn2c1N(C)Cc1cccs1`: the inhibition is 38.4% (active).

On to `CCN(CC)S(=O)(=O)c1ccc(N2CCOCC2)c(NC(=O)C2CSC3(C)CCC(=O)N23)c1` (centres undefined), for which the inhibition is -11.2%.

With `C[C@@H](CN1CCC[C@H]1CN1C(N)=NC[C@@H]1Cc1ccccc1)N1C[C@@H](Cc2ccccc2)N(CCCC2CCCC2)C1=N`, the inhibition was 93.1% (active).

For `COc1ccc(NC(=O)N2CCC(Cc3ccccc3)CC2)cc1`, the inhibition is -2.81%.

As to `Cn1nnnc1SCC(=O)N1CCN(C(c2ccccc2)c2ccccc2)CC1`, the inhibition was -2.38%.

Turning to `CCc1ccc(C(=O)OCC(=O)NCC(F)(F)F)cc1`, the inhibition is -11.6%.

For the compound `CC(=O)c1ccc(NC(=O)CSc2nc3ccccc3c(=O)n2CCCN2CCOCC2)cc1`, the inhibition is 1.86%.

`CC1CCC2(CC1)NC(=O)N(CC(=O)NCc1ccco1)C2=O` (centres undefined): the inhibition was 16.7%.

Take `c1ccc(Cc2cc[n+](Cc3ccccc3)cc2)cc1`: the inhibition is 37.1% (active).

As for `C=C(C)c1cccc(C(C)(C)NC(=O)N2CCN(c3ncccn3)CC2)c1`, the inhibition was -3.97%.

As for `CC1(c2cccc(Br)c2)NC(=O)N(CC(=O)NCCC2=CCCCC2)C1=O` (centres undefined), the inhibition is -4.07%.

`Cc1ccc(CC(=O)Nc2ccc(S(=O)(=O)N3CCOCC3)cc2)cc1C`: the inhibition was -11.9%.

As for `O=C(CN1CCCCCC1)N1c2ccccc2Sc2ccc(C(F)(F)F)cc21`, the inhibition is 102% (active).

On to `O=C(COc1ccc(Cl)cc1)Nc1ccccc1CO`, for which the inhibition was 3.31%.

On to `CCC(C)C(CO)NC(=O)/C=C/[C@H]1O[C@@H](n2cnc3c(NC(=O)c4ccccc4)ncnc32)[C@H](O)[C@@H]1O` (some centres undefined), for which the inhibition is 3.77%.

Turning to `CCC(=C/c1sc2ccc3ccccc3c2[n+]1C)/C=C1\Sc2ccc3ccccc3c2N1C`, the inhibition is -7.73%.

For the compound `CCn1c(CNC(=O)c2cc(OC)c(OC)c(OC)c2)cc2cc(C)ccc21`, the inhibition is 47.9% (active).

With `COc1ccc(CN(C)C(=O)c2cc(-c3ccc(C)cc3C)nc3ccccc23)c(OC)c1OC`, the inhibition was 26.6% (active).

For `COc1ccccc1CN1CCN(C(c2ccccc2)c2ccccc2)CC1`, the inhibition is 63.6% (active).

On to `COc1ccc(OC)c(Cc2cnc3nc(N)nc(N)c3c2C)c1`, for which the inhibition was -0.49%.

On to `C=Cn1cc[n+](CC(=O)c2ccc(OC)c(OC)c2)c1`, for which the inhibition was 8.24%.

For the compound `Cc1c(C)n(Cc2ccc(Cl)cc2)c2ccc(C(=O)NCCCN3CCOCC3)cc12`, the inhibition is 12.4%.

Take `CC(C)C(NC(=O)c1c(F)cccc1F)C(=O)NNC(=O)c1ccccc1` (centres undefined): the inhibition is 7.65%.

`Cc1ccnc(NC(=O)C(C)N2C(=O)c3ccccc3C2=O)c1` (centres undefined): the inhibition was -0.26%.

Turning to `O=C(CCCOc1ccc(Cl)cc1Cl)NNC(=O)C1CCC1`, the inhibition is -17.9%.

For the compound `COc1ccc(CCNc2ncnc3nc[nH]c23)cc1OC`, the inhibition is 5.06%.

`O=C(NCc1ccc2c(c1)OCO2)c1cc2c(s1)CS(=O)(=O)C2`: the inhibition was 4.31%.

Take `CCNS(=O)(=O)c1ccc(CCC(=O)N2CCN(c3cc(Cl)ccc3C)CC2)cc1`: the inhibition was 13.9%.

Regarding `CN(Cc1ccc(C(F)(F)F)cc1)C(=O)[C@H]1O[C@@H](n2cnc3c(N)ncnc32)[C@H](O)[C@@H]1O`, the inhibition was -26%.

With `COc1ccc(-c2nc3c(s2)CCc2onc(-c4ccc(OC)cc4)c2-3)cc1`, the inhibition was -8.59%.

On to `CC(Sc1sc(=S)sc1SC(C)C(=O)O)C(=O)O` (centres undefined), for which the inhibition was 1.12%.

With `CC(=O)c1ccc(N2CCN(C(=O)c3ccc4nc[nH]c4c3)CC2)cc1`, the inhibition was -1.75%.

Take `CCCOc1ccc(F)cc1-c1cc(C(=O)NCc2ccc(F)cc2)[nH]n1`: the inhibition was 1.58%.

On to `CCCC1=Nc2cc(C(=O)NCc3ccco3)ccc2Sc2ccccc21`, for which the inhibition was 13.6%.

For the compound `Cc1cc(Br)cn2c(Cc3ccsc3)c(-c3ccc(C#N)cc3)nc12`, the inhibition is -2.47%.

Turning to `CC1CCCC(C)N1C(=O)COC(=O)COc1ccccc1C#N` (centres undefined), the inhibition was -15.1%.

With `CC(=O)c1c(C)[nH]c(C(=O)COC(=O)c2cccs2)c1C`, the inhibition was 10.1%.

For `O=C(CC[C@H]1O[C@@H](n2ccc(=O)[nH]c2=O)[C@H](O)[C@@H]1O)N[C@H](Cc1ccccc1)C(=O)NCc1ccco1`, the inhibition was -4.88%.

Turning to `COc1cc(C(=O)N(C)Cc2cccc(OC)c2OC)ccc1OCC(=O)Nc1cccc(C(F)(F)F)c1`, the inhibition was 5.88%.

As for `COc1ccc(CCNC(=O)COC(=O)c2ccc[nH]c2=O)cc1`, the inhibition was -7.65%.

For the compound `COc1ccc(C(CNC(=O)c2cccc(S(=O)(=O)Nc3ccc(Br)cc3)c2)N(C)C)cc1` (centres undefined), the inhibition is -2.85%.

As to `CC(=O)N[C@@H](C)C(=O)N1CCC(n2nccc2NC(=O)CCCc2ccccc2)CC1`, the inhibition was -3.58%.

Turning to `CCOC(=O)C1(CCOC)CCN(Cc2ccc(C(=O)OC)cc2)CC1`, the inhibition was -9.07%.

For `CCc1ccc(N2CC(C(=O)NC3=NCCS3)CC2=O)cc1` (centres undefined), the inhibition is -11.6%.

As to `O=C(CS(=O)(=O)c1ccc(C(F)(F)F)cn1)NNC(=O)c1ccccc1`, the inhibition was 11.9%.

Take `Cc1cc(N2CCCC2)ccc1NC(=O)COc1ccc(Cl)cc1`: the inhibition was 38.5% (active).

With `Cc1c(CN2CCCC(C(=O)c3cccc(Cl)c3)C2)c(=O)n(-c2ccccc2)n1C` (centres undefined), the inhibition is 27.6% (active).

`COc1ccc(CC(=O)Nc2nc(-c3ccc(F)c(F)c3)cs2)cc1OC`: the inhibition was 37.2% (active).

Consider `CC(C)Oc1cc(F)ccc1-c1cc(C(=O)Nc2cccc(Cl)c2)[nH]n1`, for which the inhibition is 24.4%.

Take `COCCn1c(SCC(=O)Nc2cc(OC)ccc2OC)nc2c(c1=O)SC(C)C2` (centres undefined): the inhibition was -11.7%.

Turning to `COc1ccc(-c2cc(NC=O)c3ncc(-c4ccccc4)n3c2)cc1OC`, the inhibition was 4.7%.

Regarding `CC(=O)N1CCCc2cc(S(=O)(=O)N3CCCC(C(=O)N4CCN(c5cccc(Cl)c5)CC4)C3)ccc21` (centres undefined), the inhibition is 57.1% (active).

For the compound `CCN(Cc1ccccc1)C(=O)CN1C(=S)NC(C)(C)CC1C` (centres undefined), the inhibition was -5.27%.

As to `C[C@H]([C@@H](O)[C@@H](O)[C@@H](C)C(C)(C)C)[C@H]1CC[C@H]2C3CC[C@H]4C[C@H](OS(=O)(=O)O)[C@@H](OS(=O)(=O)O)C[C@]4(C)[C@H]3CC[C@]12C` (some centres undefined), the inhibition is -9.61%.

In the case of `O=C(/C=C/[C@H]1O[C@@H](n2cnc3c(NC(=O)c4ccccc4)ncnc32)[C@H](O)[C@@H]1O)NCc1ccccc1`, the inhibition was -2.88%.

Regarding `O=C(CC(O)(C(F)(F)F)C(F)(F)F)Nc1ccc(Cl)c(Cl)c1`, the inhibition is 41.1% (active).

`COc1ccc(C2=Nc3ccccc3NC(=O)C2N(C(=O)c2cc3ccccc3[nH]2)c2ccccc2)cc1` (centres undefined): the inhibition was -26.4%.

As to `CCCCc1nc(NCc2ccccc2)c(C#N)c2c1CCCC2`, the inhibition is -5.37%.

`Cc1cc(NC(=O)COC(=O)c2ccc(F)c(S(=O)(=O)N3CCOCC3)c2)no1`: the inhibition is -35%.

With `Cn1cnnc1Sc1ccc(CN2CCN(C3CCCC3)C(CCO)C2)o1` (centres undefined), the inhibition was 25.2% (active).

Take `CC1=NC2(CCCc3c2no[n+]3[O-])N(O)C1(C)C` (centres undefined): the inhibition was 0.36%.

With `Cc1cc(C)cc(OCC(=O)Nc2ccc(N3CCOCC3)cc2N2CCOCC2)c1`, the inhibition was 0.26%.

Consider `CC(C)NC(=O)NCCCCCCS(C)=O` (centres undefined), for which the inhibition is -12%.

As to `Cc1ccc(-n2ncc3c2CCCC3NC(=O)c2cnccn2)cc1C` (centres undefined), the inhibition was -17.9%.

Regarding `O=C(NCC1CCCO1)c1cc2c([nH]c3ccccc32)c(-c2ccc(F)cc2)n1` (centres undefined), the inhibition is 42.6% (active).

In the case of `COc1ccc(C2CC(c3cccs3)=NN2C(=O)CSc2nncs2)cc1OC` (centres undefined), the inhibition is -3.74%.

In the case of `Cn1c(SCC(=O)N2CCCCC2)nc2c(c1=O)SCC2`, the inhibition is 17.4%.

Consider `CC12C(=O)N(n3cnnc3)C(=O)C1C1C=CC2C1` (centres undefined), for which the inhibition is 2.29%.

On to `CN1OC[C@@H]2CN(C(=O)c3cccc4ccccc34)[C@H](c3ccc(N4CCCCC4)cc3)C[C@@H]21`, for which the inhibition is 19.7%.

`COc1cc(NC(=O)COc2ccccc2Cl)ccc1NC(=O)C(C)C`: the inhibition was 6.01%.

In the case of `COc1ccc(CN2CCCC(C(=O)N3CCCCC3)C2)cc1` (centres undefined), the inhibition is 5.19%.

In the case of `Cc1ccc(C)c(S(=O)(=O)N2CCN(CC(=O)Nc3ccc([N+](=O)[O-])cc3)CC2)c1`, the inhibition is 9.07%.
